Bioassay records: PubChem BioAssay, several laboratories
The list is not random: actives were taken first. Their share in the collection is about 3.1%.
14-3-3 Bad PPI – disrupts binding of bovine 14-3-3 zeta to phospho-Bad peptide. P63103. TR-FRET 14-3-3zeta/Dy647-pBad peptide displacement, 1 h. inhibition, % at 21.7 µM. actives 0.71% (n = 220,000). AID 781;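 active means inhibition above about 70%, limit read from the data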;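 further: 0% = full 14-3-3 plus peptide FRET controls and 100% = background without 14-3-3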
Target sequence (P63103 whole entry, looked up): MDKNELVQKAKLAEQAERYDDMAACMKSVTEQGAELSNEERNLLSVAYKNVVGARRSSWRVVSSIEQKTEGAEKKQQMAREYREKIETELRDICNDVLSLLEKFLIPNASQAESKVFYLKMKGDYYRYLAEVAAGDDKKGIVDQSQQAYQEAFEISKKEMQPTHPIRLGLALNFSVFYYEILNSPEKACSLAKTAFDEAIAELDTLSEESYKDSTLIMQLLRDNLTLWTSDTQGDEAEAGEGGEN
p47phox inh – blocks human p47phox regulatory protein of NADPH oxidases. P14598. p47phox/p22phox peptide binding, fluorescence polarization, 2 h. inhibition, % at 24.7 µM. actives 0.53% (n = 220,000);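 active means inhibition above about 30%, limit read from the data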;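 further: 0% = p47phox with labelled peptide and 100% = labelled peptide alone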
Target sequence (P14598 whole entry, looked up): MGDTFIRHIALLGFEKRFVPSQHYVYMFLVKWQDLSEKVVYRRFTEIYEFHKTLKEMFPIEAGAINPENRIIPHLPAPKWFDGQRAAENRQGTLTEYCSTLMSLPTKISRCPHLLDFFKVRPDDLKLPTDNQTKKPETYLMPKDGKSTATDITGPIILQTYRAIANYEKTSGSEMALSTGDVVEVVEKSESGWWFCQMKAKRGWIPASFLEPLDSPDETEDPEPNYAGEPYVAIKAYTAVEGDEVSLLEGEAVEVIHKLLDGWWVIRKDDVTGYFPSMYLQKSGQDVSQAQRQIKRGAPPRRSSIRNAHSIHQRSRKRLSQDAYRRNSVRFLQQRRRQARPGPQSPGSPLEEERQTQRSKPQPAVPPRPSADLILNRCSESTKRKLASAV
Mcl1 Bid PPI – disrupts binding of human Mcl-1 to Bid peptide; Q07820; TR-FRET Mcl-1/Bid-Dy647 peptide binding, 1536-well; inhibition, % at 21.7 µM; actives 0.97% (n = 220,000);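 active means compounds that cut the binding signal by more than half at the single screening dose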;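 further: His-tagged Mcl-1 with europium anti-His antibody binding Bid BH3 peptide; 0% = Mcl-1 plus peptide wells and 100% = peptide-only wells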
Mcl1-Noxa inh – disrupts binding of human Mcl-1 to Noxa peptide; TR-FRET Mcl-1/Noxa peptide binding, 2 h; inhibition, % at 21.7 µM; actives 1.5% (n = 220,000); AID 1022;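 active means compounds that cut the protein-peptide binding signal by more than 50% relative to plate controls in a single-dose test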;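 further: His-tagged Mcl-1 with rhodamine Noxa BH3 peptide and terbium anti-His antibody; 0% = Mcl-1 plus Noxa peptide wells and 100% = peptide-only wells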
Bim-Mcl-1 – inhibitors of Bim-Mcl-1 interaction, human; actives 0.1% (n = 190,000); Bead-based flow cytometry, Bim peptide-Mcl-1 binding; inhibition, % at 10 µM; in the data active means inhibition above about 40%;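 further: 0% = no compound tracer wells and 100% = peptide blocker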
Active calls of the source: *; . = no result shown.

SMILES | 14-3-3 Bad PPI | p47phox inh | Mcl1 Bid PPI | Mcl1-Noxa inh | Bim-Mcl-1
COc1ccccc1Cc1nc2ccccc2n1S(=O)(=O)c1ccc(Cl)cc1 | 15 | -4 | 59* | 0 | 0
CCOC(=O)c1c(CS(=O)(=O)c2ccccc2)n(C)c2cc(Br)c(O)c(CN(C)C)c12 | 1 | -5 | -26 | 62* | 0
O=C(COc1ccccc1)N/N=C/c1ccc([N+](=O)[O-])o1 | 10 | -2 | -22 | 4 | -3
COc1ccccc1C(CC(=O)Nc1ccc(C)c(C)c1)c1ccc(OC(C)C)cc1 (stereo not drawn) | 4 | -21 | -11 | 55* | -2
COC/C=C/C1=CC2=CC(=O)C(C)(OC(=O)c3ccco3)C(=O)C2=CO1 (stereo not drawn) | 8 | -45 | -18 | 93* | .
C/C=C(\C)CN1CCN(c2cccc(C)c2C)CC1 | 37 | -15 | 5 | -1 | 0
O=C(Nc1nnc(SCc2c(Cl)cccc2Cl)s1)c1ccc2ncsc2c1 | 93* | 1 | 0 | -59 | -4
CCOC(=O)C1CCN(C(c2ccccn2)c2c(C)[nH]c3ccccc23)CC1 (stereo not drawn) | -8 | 18 | 4 | 59* | 2
O=C(O)c1cccc(-c2ccc(/C=N/Nc3ccc([N+](=O)[O-])cc3)o2)c1 | -5 | -26 | -51 | 23 | .
CCOC(=O)c1c(CSc2ccccc2)n(C)c2cc(Br)c(OCC(O)CNC(CO)(CO)CO)cc12 (stereo not drawn) | -16 | 42* | 30 | 20 | .
CCOC(=O)C1CCN(Cc2ccc(F)cc2)CC1 | 61 | 0 | 51* | -14 | 0
CC(O)CNCCCCOc1ccc(OCc2ccccc2)cc1 (stereo not drawn) | -4 | -6 | -30 | 6 | -3
N#CC1=C(S)N(c2ccccc2)C(c2ccc(-c3cccc(Cl)c3)o2)NC1=O (stereo not drawn) | 48 | -55 | -30 | 69* | -3
Cc1cc(C)nc(/N=C(\N)N2CCc3ccccc32)n1 | -9 | 5 | -31 | 9 | 49*
O=C(O)c1ccc2c(c1)C(=O)N(c1cccc(C(=O)/C=C/c3ccccc3)c1)C2=O | 9 | 10 | 2 | 21 | -2
COCCCN(C(=O)c1cccnc1SC)c1c(N)n(Cc2ccccc2)c(=O)[nH]c1=O | -2 | -8 | -7 | 2 | 0
Cc1c(Cc2ccccc2)c(=O)oc2c(O)c(O)ccc12 | 8 | 28 | -4 | 88* | -2
CCSc1nc2sc3c(c2c(=O)[nH]1)CCCC3 | -2 | -58 | -5 | 9 | -1
Cc1ccc2nc3c(c(Nc4ccc5c(c4)OCCO5)c2c1)CCC3 | -17 | -17 | -18 | 56* | -5
COc1ccccc1C(=O)OCC(=O)NC(=O)NCc1ccccc1 | 1 | . | 3 | -16 | -8
O=Cc1ccccc1-n1cncn1 | -8 | -4 | -41 | -7 | 0
COc1ccc(/C=C/c2nnc(NC(=O)CSc3ccc(Cl)cc3)s2)cc1 | 1 | -55 | -16 | -16 | -5
CCO[C@@H]1OC(C(=O)NCc2nc3ccccc3[nH]2)=C[C@H](C)[C@H]1CCCO | -11 | 45* | 1 | 10 | 0
CCCOc1ccc(CCCN=C(N)N)cc1Cl | -3 | -11 | -28 | 6 | .
CCOC(=O)c1sc2ncn(/N=C/c3ccc(O)c(OC)c3)c(=O)c2c1C | 13 | -2 | 15 | 53* | 0
SMILES | 14-3-3 Bad PPI | p47phox inh | Mcl1 Bid PPI | Mcl1-Noxa inh | Bim-Mcl-1
COc1ccccc1-c1cc(C(=O)Nc2sc3c(c2C#N)CCC(C)C3)c2ccccc2n1 (stereo not drawn) | -2 | -66 | -17 | -5 | -1
O=C1CC(c2ccco2)CC(O)=C1C=NCCN1CCN(C(=S)Nc2ccccc2)CC1 (stereo not drawn) | -7 | -2 | -50 | 51* | .
CCOC(=O)CSc1ccc(-c2nc3ccccc3[nH]2)cn1 | 10 | -4 | -13 | 51* | 0
COCCCN(C(=O)c1cc2c(s1)CCC2)c1c(N)n(Cc2ccccc2)c(=O)[nH]c1=O | -14 | 0 | -18 | 53* | 0
CC(=O)Nc1ccc(-c2nc3c(C)cccc3[nH]2)cc1 | 72* | -15 | 12 | 13 | 0
CN(C)c1ccc(NC(=O)Nc2cccc(Cl)c2)cc1 | 0 | -5 | 1 | 76* | -5
O=C1C2C3C=CC(C4CC34)C2C(=O)N1Cc1ccco1 (stereo not drawn) | -12 | -13 | -9 | 15 | -2
O=C(COc1ccccc1)Nc1nnc(-c2ccc3c(c2)CCCC3)o1 | 12 | 168* | -41 | -90 | 0
O=C(NCC1CCCO1)C(c1ccc(N2CCOCC2)cc1)N(C(=O)Cn1nnc2ccccc21)c1ccccc1F (stereo not drawn) | -12 | -1 | -29 | 16 | 1
CC12CN3CC(C)(CN(C1)C3c1ccccc1)C2O (stereo not drawn) | -5 | -5 | 3 | 9 | -2
Cc1ccc(Nc2nc(N)nc(CN3CCc4ccccc4C3)n2)cc1 | -9 | 77* | -6 | 5 | 1
CC1(C)C(=O)Nc2ccccc2N1C(=O)Cn1ncc(Cl)c(Cl)c1=O | -2 | -12 | -1 | 58* | .
O=c1c2c([N+](=O)[O-])cc([N+](=O)[O-])cc2sn1-c1ccc(Br)cc1 | 51 | 74* | 31 | 91* | -16
O=C(O)CCCN1C(=O)/C(=C\c2ccco2)SC1=S | 4 | -13 | -87 | 1 | -2
C=CCOc1ccc(CNc2nccs2)cc1OCC | -12 | -22 | -20 | 15 | 2
CNC(=O)c1csc(-c2ccc(Cl)cc2)n1 | -11 | -6 | -19 | 11 | 1
O=C(/C(=N/N=C/c1ccc(O)c(O)c1O)c1ccccc1)c1ccccc1 | -6 | -40 | -19 | 52* | -1
Cc1ccc(NC(=O)COC(=O)CC2CCCC2)cc1Cl | 0 | -8 | -4 | -2 | 0
CC1CCN(c2ccc(NC(=O)Cc3ccccc3)cc2)CC1 | 0 | 2 | -12 | 87* | 0
Cc1nc(N2CCC(C)CC2)c2c(C)c(C(=O)Nc3ccccc3C(F)(F)F)sc2n1 | 4 | -16 | 5 | 9 | -1
Clc1cccc2sc(N3CCCCC3)nc12 | -13 | -2 | -7 | -4 | 0
COc1ccc(/C=C2\SC(=O)N(CC(=O)NNC(=O)c3ccccc3O)C2=O)cc1OC | 21 | 34* | 60* | 53* | -6
N#Cc1c(N)sc(=S)c2c1CCN(Cc1ccccc1)C2 | 20 | -10 | -1 | 71* | 3
CCOc1cc(N2CCOCC2)c(OCC)cc1NC(=O)C(C)C | 1 | -6 | -42 | -4 | .
CCC1(C(=O)OC)CCc2c(cc(OC)c3ccccc23)C1=O (stereo not drawn) | 3 | -6 | -1 | 88* | .
COC(=O)c1ccc(CN2CCN(CC=C(C)C)C(CCO)C2)cc1 (stereo not drawn) | 4 | -11 | 1 | -11 | 0
O=c1c2ccccc2sn1-c1ccccc1 | -39 | 60* | -58 | 25 | -11
